Screens from PubChem.
HSF1 inh: HSF1 inhibition | NIH3T3-HGL HSE-luciferase, MG132-induced, luminescence 8 h; hits give low values | activity change, negative = inhibition, % at 7.5 µM (by protocol) | 300,000 tested, 0.77% active;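 active = more than half of replicate wells show activity change below -50%, luminescence cut by over half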;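 note: luciferase reports HSF-1 transcriptional activity via heat shock element; 0% = median of DMSO wells and -100% = zero luminescence signal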
dFosB act-1: mouse delta FosB homodimer activation | AID 493131 | 340,000 tested, 0.99% active | activation, % at 25 µM | purified delta FosB, TAMRA-CDK5 oligo fluorescence polarization; percent of positive-control signal above neutral wells | P13346;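 active = mean activation above about 17%, with every replicate also reaching it, limit read from the data, passing the limit was not always enough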
Target sequence (P13346 whole entry, looked up): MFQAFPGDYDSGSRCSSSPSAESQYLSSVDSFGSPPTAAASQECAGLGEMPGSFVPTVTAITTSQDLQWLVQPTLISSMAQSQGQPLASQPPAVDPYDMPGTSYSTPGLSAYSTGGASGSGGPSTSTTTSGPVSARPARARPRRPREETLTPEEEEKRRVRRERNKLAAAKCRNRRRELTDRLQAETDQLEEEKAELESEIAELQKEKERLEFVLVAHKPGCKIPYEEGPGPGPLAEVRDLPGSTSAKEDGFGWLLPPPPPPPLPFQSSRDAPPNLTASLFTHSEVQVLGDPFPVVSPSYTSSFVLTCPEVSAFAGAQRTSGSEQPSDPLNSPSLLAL
MPTP block: permeability transition pore inhibition | isolated mouse mitochondria, Ca2+ swelling absorbance, 30 min | inhibition, % at 10 µM | 360,000 tested, 1.4% active | AID 602449;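 active = inhibition of 50% or more, scaled per plate between neutral and stimulator controls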;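 note: 0% = DMSO wells given calcium and 100% = 1 mM EGTA wells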
Platelet DG rel: modulates dense granule release in human platelets | 300,000 tested, 0.22% active | inhibition, %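 (compounds screened at 7.5 µM in platelet-rich plasma)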 | human platelet-rich plasma, SFLLRN dense granule ATP release, luminescence;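 active = mean replicate score, as percent of positive control, at or above 50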
HSP90 inh: inhibitors of HSP90 luciferase refolding in rabbit reticulocyte lysate. AID 1789. luciferase refolding luminescence, 3 h. inhibition, % at 5.6 µM. 290,000 tested, 0.91% active;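 active = inhibition above the screen-wide mean plus 3 SD, computed separately per campaign, cut at about 16% in these data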;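 note: 0% = DMSO wells and 100% = 60 µM geldanamycin wells; inhibitors lower the luminescence because luciferase stays unfolded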
HSF-1 act: increases HSF-1 driven luciferase reporter signal. NIH3T3-HGL HSF-1 luciferase reporter, MG132, 8 h; 100% = twice DMSO control signal. activation, % at 9 µM. 300,000 tested, 1.7% active;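 active = mean replicate activation of at least 50% with a set share of replicates each reaching 50%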;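 note: 0% = median of the neutral control wells and 100% = twice that signal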
dFosB act-2: enhances mouse delta FosB homodimer binding to DNA. activation, % at 24.9 µM. 2,400 tested, under 10 active. shares compounds with dFosB act-1. purified delta FosB, TAMRA-CDK5 oligo fluorescence polarization; normalised: neutral wells 0, positive control 100;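 active = highest replicate activation at or above 34% and every replicate reaching that threshold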;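 note: higher polarization means more probe DNA bound by delta FosB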
An asterisk follows results filed as active. This is a sample that favours compounds with a hit; in the whole collection about 4.9% have one here.

Results for CC1(C2(O)CCCCC2)NCCc2ccccc21 (configuration not stated) ?
dFosB act-1: 4; MPTP block: 0

How did O=C(c1ccncc1)N(Cc1cc2ccccc2[nH]c1=O)C1CCCCC1 do in these assays?
HSF1 inh: -2; dFosB act-1: -9; MPTP block: -1; Platelet DG rel: 0; HSP90 inh: -3; HSF-1 act: -3

Results for NS(=O)(=O)c1ccc(CCNC(=O)c2cc(-c3ccc(Br)cc3)nc3ccccc23)cc1 ?
HSF1 inh: 0; dFosB act-1: 79*; MPTP block: 4; Platelet DG rel: 5; HSP90 inh: -2; HSF-1 act: 23; dFosB act-2: 0

What do the screens show for `O=C(Nc1ccc2nn(-c3ccc(F)cc3)nc2c1)c1cccnc1`?
HSF1 inh: 3; dFosB act-1: 30*; MPTP block: -1; Platelet DG rel: 11; HSP90 inh: 1; HSF-1 act: -2; dFosB act-2: 2

How did CCOc1ccc(NC(=O)CC2C(=O)N(c3ccc(OC)c(Cl)c3)C(=S)N2C2CC2)cc1 (configuration not stated) do in these assays?
HSF1 inh: 10; dFosB act-1: 28*; MPTP block: -1; Platelet DG rel: 12; HSP90 inh: -3; HSF-1 act: 14; dFosB act-2: 6

Results for C=C(C)CN=CC1(C)CCC(C)=CO1 (configuration not stated) ?
dFosB act-1: -12; MPTP block: 1

How did Cc1cc(NC(=O)c2ccc(NC(=O)c3cccs3)cc2)no1 do in these assays?
HSF1 inh: 1; dFosB act-1: inconclusive; MPTP block: -3; Platelet DG rel: 7; HSP90 inh: 3; HSF-1 act: 10

How did O=C(CSC(=S)N1CCCCC1)Nc1nc(-c2ccccc2)c(-c2ccccc2)o1 do in these assays?
HSF1 inh: -3; dFosB act-1: -13; MPTP block: 7; Platelet DG rel: 1; HSP90 inh: -1; HSF-1 act: 14

How did O=C(NCCN1CCCC1=O)C1CCC(=O)N(CCc2cccc(F)c2)C1 (configuration not stated) do in these assays?
HSF1 inh: -1; dFosB act-1: -2; MPTP block: 0; Platelet DG rel: -24; HSP90 inh: -4; HSF-1 act: 7

Results for COc1ccc(OC)c(-c2cc(C(=O)Nc3ccc(F)cc3F)no2)c1 ?
HSF1 inh: 3; dFosB act-1: 33*; MPTP block: 0; Platelet DG rel: 1; HSP90 inh: -1; HSF-1 act: -9; dFosB act-2: 6

What do the screens show for `Cc1nn(CC(=O)NCCc2cccs2)c(=O)c2cc3ccccc3n12`?
HSF1 inh: 13; dFosB act-1: 26*; MPTP block: 1; Platelet DG rel: 5; HSP90 inh: 3; HSF-1 act: 13; dFosB act-2: 4

Results for COc1ccc(CC(=O)Nc2ccc(-c3noc(-c4ccc(Cl)cc4)n3)cc2)cc1 ?
HSF1 inh: -4; dFosB act-1: 60*; MPTP block: -3; Platelet DG rel: -7; HSP90 inh: -4; HSF-1 act: 1; dFosB act-2: 7

Results for CC1OC(C(C)(C)C)Cc2[nH][nH]c(=O)c21 (configuration not stated) ?
MPTP block: -1

How did O=C1OCC(CO)(CO)N=C1NNc1cc(Cl)ccc1Cl do in these assays?
HSF1 inh: -4; dFosB act-1: 1; MPTP block: 1; Platelet DG rel: -5; HSP90 inh: 1; HSF-1 act: -19

How did COc1cc(NC(=O)c2ccc(Cl)cc2Cl)ccc1-c1cc2ccccc2oc1=O do in these assays?
HSF1 inh: -5; dFosB act-1: 24*; MPTP block: 1; Platelet DG rel: -12; HSP90 inh: -7; HSF-1 act: 12; dFosB act-2: 6

Results for O=[N+]([O-])c1ccc(O)c(-c2cc(C(F)(F)F)nc(-c3ccccc3)n2)c1 ?
HSF1 inh: 5; dFosB act-1: 1; MPTP block: 32; Platelet DG rel: -2; HSP90 inh: -4; HSF-1 act: 17
